Screening results (PubChem BioAssay)
Shown are actives, neighbours in structure and some others; about 1.6% of the full set was active somewhere.
KCNQ2 enhance = KCNQ2 (rat) channel potentiation; B-score at 10 µM; CHO-K1 KCNQ2, FluxOR thallium flux fluorescence; active compounds read high; AID 2239; 0.54% of 310,000 active;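 active = fluorescence ratio B-score at least 3 SD of library B-scores, with initial fluorescence B-score within 3 of them, cut at about 5.3 in these data; same plate scores as AID 2156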;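 note: B-score of peak minus minimum over baseline fluorescence ratio after K+ and Tl+ stimulus; positive B-score means potentiation of KCNQ2 with more thallium influx and brighter signal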
KCNQ2 inh = blocks the rat KCNQ2 potassium channel; O88943; CHO-K1 KCNQ2, FluxOR thallium flux, 20 min; active compounds read low; B-score at 10 µM; 1.1% of 310,000 active;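 active = fluorescence ratio B-score at most minus 3 library SDs, with starting brightness B-score within 2 library SDs, cut at about -5.5 in these data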
KCNQ2 inh conf = confirmation of rat KCNQ2 potassium channel inhibitors; shares compounds with KCNQ2 inh; KCNQ2-expressing cells, thallium flux, inhibition; active compounds read low; activity change, negative = inhibition, % at 10 µM; 57% of 1,000 active; AID 493025
KCNQ1 spec = selectivity of KCNQ2 inhibitors against human KCNQ1; KCNQ1-expressing cells, FluxOR thallium flux fluorescence; active compounds read low; shares compounds with KCNQ2 inh; activity change, negative = inhibition, % at 10 µM; 15% of 1,000 active; AID 493026;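 active = activity change at least 3 SD of negative controls below their mean in both duplicate wells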;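 note: CHO cells stably transfected with KCNQ1 and depolarized by potassium stimulus; peak minus minimum fluorescence over baseline after thallium addition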
Target sequence (P51787 whole entry, looked up): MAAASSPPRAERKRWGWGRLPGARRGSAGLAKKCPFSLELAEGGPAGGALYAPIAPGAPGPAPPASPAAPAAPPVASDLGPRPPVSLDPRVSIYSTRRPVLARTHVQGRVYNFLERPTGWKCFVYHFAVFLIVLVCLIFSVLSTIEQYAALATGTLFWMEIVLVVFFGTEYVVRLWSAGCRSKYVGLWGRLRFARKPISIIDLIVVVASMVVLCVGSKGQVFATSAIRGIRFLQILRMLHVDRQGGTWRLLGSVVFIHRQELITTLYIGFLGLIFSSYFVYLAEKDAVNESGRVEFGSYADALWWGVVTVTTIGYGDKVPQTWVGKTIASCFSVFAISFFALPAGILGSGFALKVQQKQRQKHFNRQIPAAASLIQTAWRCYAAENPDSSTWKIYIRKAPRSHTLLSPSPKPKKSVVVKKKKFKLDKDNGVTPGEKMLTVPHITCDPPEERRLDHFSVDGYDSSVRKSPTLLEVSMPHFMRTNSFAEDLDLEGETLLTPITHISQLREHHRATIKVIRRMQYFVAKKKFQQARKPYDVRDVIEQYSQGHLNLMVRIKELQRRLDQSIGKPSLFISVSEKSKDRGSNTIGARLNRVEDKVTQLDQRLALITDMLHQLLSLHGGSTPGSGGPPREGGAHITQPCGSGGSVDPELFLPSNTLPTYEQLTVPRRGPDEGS
CHO Tl ctr = KCNQ2 inhibitor counter-screen hit in parental CHO cells. shares compounds with KCNQ2 inh. thallium flux counter-screen; active compounds read low. activity change, % at 10 µM. 14% of 1,000 active. AID 493029
KCNQ2 inh confirm = blocks rat KCNQ2 current in automated patch clamp. 49% of 550 active. calls only at 10 µM. shares compounds with KCNQ2 inh. AID 588531. KCNQ2-expressing cells
Large screens that a line does not name were inactive (follow-up assays come after a bar, where shown). Unless noted, the rule behind the calls is not given here.

Cc1ccc(OCC(=O)N2CCN(c3nnc(-c4ccc(C)cc4)c4ccccc34)CC2)cc1	KCNQ2 inh -7.65 | KCNQ2 inh conf -33.0% | KCNQ1 spec inactive | CHO Tl ctr inactive | KCNQ2 inh confirm active
Cc1c(C(=O)Oc2cccc3ccccc23)cnn1-c1ccccc1	KCNQ2 inh -9.3 | KCNQ2 inh conf inactive | KCNQ1 spec inactive | CHO Tl ctr inactive
COc1ccc(NC(=O)C2CCCN2C(=O)Nc2ccc(OC)cc2)cc1 (centres undefined)	none (no result: KCNQ2 enhance)
COc1ccc(-c2n[nH]c(C)c2-c2cnn(-c3ccccc3)c2)c(O)c1	KCNQ2 inh -8.03 | KCNQ2 inh conf inactive | KCNQ1 spec inactive | CHO Tl ctr inactive
O=C(O)Cn1c2ccccc2c2n[nH]c(=S)nc21	none (no result: KCNQ2 enhance)
CCOC(=O)[C@@H]1[C@H]2COc3cc(OC)ccc3[C@@H]2N2C(=O)N(c3ccc(F)cc3)C(=O)[C@]12C	none (no result: KCNQ2 enhance)
Cc1cccc(-n2ncc3c2CCCC3NC(=O)C2(C(N)=O)CC2)c1C (centres undefined)	none
COc1ccc(-c2ccc(SCC(=O)N3CC(=O)Nc4ccccc43)nn2)cc1	none
CCCOc1ccc(-c2c(C(=O)N/N=C(\C)c3ccncc3)nnn2-c2nonc2N)cc1	none
Clc1cccc(Cl)c1CO/N=C/c1c(-c2ccccc2)nc2n1CCS2	KCNQ2 inh -8.46 | KCNQ2 inh conf inactive | KCNQ1 spec inactive | CHO Tl ctr inactive
COc1ccc(OC)c(NC(=S)N2CCN(Cc3ccccc3)CC2)c1	none
CCOC(=O)c1c(-c2cccs2)csc1NC(=O)CN(CC)CC	KCNQ2 inh -9.86 | KCNQ2 inh conf inactive | KCNQ1 spec inactive | CHO Tl ctr inactive
Cc1ccc(C(=O)N2CCN(S(=O)(=O)N3CCCCC3)CC2)cc1	none (no result: KCNQ2 enhance)
COc1cc(-c2cc(C(=O)Nc3ccc(O)cc3)c3ccccc3n2)cc(OC)c1OC	KCNQ2 inh -7.7 | KCNQ2 inh conf -30% | KCNQ1 spec inactive | CHO Tl ctr inactive | KCNQ2 inh confirm active
CCOC(=O)c1nnc(-c2ccc(C)cc2)nc1Oc1ccccc1Cl	none (no result: KCNQ2 enhance)
COc1ccc(C(C[N+](=O)[O-])c2c(C)[nH]n(-c3ccccc3)c2=O)cc1 (centres undefined)	KCNQ2 inh -7 | KCNQ2 inh conf -26% | KCNQ1 spec inactive | CHO Tl ctr inactive | KCNQ2 inh confirm inactive
CCOC(=O)c1c(-c2ccc(C)o2)csc1NC(=O)CN1CCOCC1	none (no result: KCNQ2 enhance)
CN(C)c1ccc(C2OC(=O)C(C)(C)C(=O)C2(C)C)cc1 (centres undefined)	none (no result: KCNQ2 enhance)
CCCCOc1cccc(OCCCC)c1C(=O)Nc1cc(C)on1	KCNQ2 inh -9.67 | KCNQ2 inh conf -43.0% | KCNQ1 spec -34.5% | CHO Tl ctr -34.0% | KCNQ2 inh confirm active
COc1cc(CNCc2ccccn2)ccc1OCC(N)=O	none
CCN(Cc1ccccc1)C(=O)c1cc2c(OC)c(OC)c(OC)cc2[nH]1	none (no result: KCNQ2 enhance)
Cc1cccc(CCNC(=O)COc2cc(=O)n(C)c3ccccc23)c1	none (no result: KCNQ2 enhance)
COc1cc2cc(C(=O)Nc3ccc4c(c3)OCCO4)[nH]c2cc1OC	none
C=C(C)CSc1nc2ccccc2[nH]1	none (no result: KCNQ2 enhance)
Oc1cccc(Nc2nc(NCC3CCCO3)c3ccccc3n2)c1 (centres undefined)	none (no result: KCNQ2 enhance)
Brc1cccc(C=Nc2cccc3ncccc23)c1	none
Cc1csc(NC(=O)CSc2nc(=O)n(CCN(C)C)c3c2CCCC3)n1	none
COc1ccc(/C(C#N)=C/c2c(-c3ccc(Cl)cc3)nc3c(C)cccn23)cc1	none (no result: KCNQ2 enhance)
CCCN1CCN(CCCNC(=O)c2ccc3c(=O)n(CCc4ccccc4)c(=O)[nH]c3c2)CC1	none (no result: KCNQ2 enhance)
Cc1cc(C)c(-c2noc(C(=O)OC(C)(C)C)c2C(=O)OC(C)(C)C)c(C)c1	KCNQ2 inh -10.2 | KCNQ2 inh conf inactive | KCNQ1 spec inactive | CHO Tl ctr inactive
Cc1ccc2c(C)c(C(=O)N3CCN(c4cnccn4)CC3)oc2c1C	none (no result: KCNQ2 enhance)
Cc1ccccc1OCC(=O)Nc1ccccc1-c1ccccc1	KCNQ2 inh -6.62 | KCNQ2 inh conf inactive | KCNQ1 spec inactive | CHO Tl ctr inactive
Brc1ccccc1OCCNCc1ccccc1	none (no result: KCNQ2 enhance)
Cc1ccc(C)c(N=C2CCCN2Cc2ccccc2)c1C#N	KCNQ2 inh -7.3 | KCNQ2 inh conf inactive | KCNQ1 spec inactive | CHO Tl ctr inactive
